Measurements taken from PubChem BioAssay.
Active and inactive are the calls of the source.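 Rule for the calls, unless noted: active = inhibition above 20% together with a positive visual image hit; inconclusive = visual image hit but inhibition not above 20%; inactive = no visual image hit.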

Experiments:
[1] = inhibitors of TNFa-induced NFkB p65 translocation, primary screen, imaging, HUVEC, MLSMR starter and 10KST1 sets (AID 438); conditions: HUVEC TNFa-induced p65 nuclear translocation; cell count: measured here: nuclei count (cytotoxicity indicator), at 2.08 µM; inhibition: at 2 µM, stronger effect = higher value, 0% TNFa-plus-vehicle, 100% no-TNFa wells;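 note: compound added about 3h40 before a 20 min TNFalpha stimulation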;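 for inhibition: signal is the nuclear over cytoplasmic p65 intensity ratio per well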
[2] = inhibitors of mutant huntingtin aggregation, primary screen, imaging, exon1htt(103Q)mCFP cells, high-content imaging (AID 483;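 active = visual image review flags a hit and inhibition of aggregation exceeds 20%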;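 note: compound exposure lasted 3 days before fixation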;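 for nuclei count: percent of the per-plate median nuclei count of sample wells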); conditions: exon1htt(103Q)mCFP cell line, aggregate imaging, at 2 µM; inhibition of aggregation: stronger effect = higher value; nuclei count: measured here: cell count, toxicity
[3] = inhibitors of E-selectin induction by TNFa, primary screen, imaging, HUVEC, immunofluorescence, MLSMR starter and 10KST1 sets (AID 487;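 active = visually confirmed hit in the image check and inhibition above 20%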;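 for inhibition: signal is fraction of cell area covered by stained E-selectin grains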;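 for nuclei count: 100% = median nuclei count of all wells on the same plate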); conditions: HUVEC TNFalpha-induced E-selectin immunofluorescence imaging, at 2 µM; inhibition: stronger effect = higher value; nuclei count: measured here: cell number, toxicity
[4] = target: Voltage-gated potassium channel subunit beta-2 (Rattus norvegicus) (UniProt P62483); assay: KvBeta enzyme negative modulators, primary screen, biochemical, NADPH fluorescence (AID 622;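 active = fluorescence slope higher than the sample average by over 3 SD, cut at about -0.22 in these data, passing the limit was not always enough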;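 note: slope of raw intensity against log time taken from 70 to 1610 s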); conditions: recombinant KvBeta, 4-cyanobenzaldehyde reduction, at 10 µM, stronger effect = higher value
Chain of Voltage-gated potassium channel subunit beta-2 (Rattus norvegicus) (P62483 whole entry, looked up): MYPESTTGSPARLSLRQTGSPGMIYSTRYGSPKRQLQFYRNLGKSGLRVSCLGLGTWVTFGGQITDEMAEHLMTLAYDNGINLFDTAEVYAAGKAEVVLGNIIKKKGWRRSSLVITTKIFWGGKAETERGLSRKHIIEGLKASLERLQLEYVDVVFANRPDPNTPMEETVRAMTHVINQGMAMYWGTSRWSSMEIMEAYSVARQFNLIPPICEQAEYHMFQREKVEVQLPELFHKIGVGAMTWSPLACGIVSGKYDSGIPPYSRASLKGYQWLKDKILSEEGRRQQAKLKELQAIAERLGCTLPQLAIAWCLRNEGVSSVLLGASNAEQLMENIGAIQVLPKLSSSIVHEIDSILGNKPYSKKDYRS

[5] = target: Voltage-gated potassium channel subunit beta-2 (Rattus norvegicus) (UniProt P62483); assay: KvBeta positive modulators, primary screen, biochemical, NADPH fluorescence (AID 623;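 active = NADPH fluorescence slope more negative than the mean of all samples by about 3 SD, 99.7% confidence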;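 note: fluorescence intensity change per second fitted from 20 to 320 s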); conditions: Recombinant KvBeta, NADPH fluorescence decrease slope, 10 min; at 10 µM; stronger effect = lower value
[6] = target: Alpha-2C adrenergic receptor (Homo sapiens) (UniProt P18825); assay: modulators of alpha2C/GIRK thallium flux, primary screen, cell-based, HEK293 alpha2C/GIRK1/2 (AID 624;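 active = fluorescence slope after compound addition differing from the mean of all screened samples at 99.7% confidence, in either direction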;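 note: slope of fluorescence ratio to pre-addition baseline per second over 15 to 24 s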); conditions: thallium flux BTC fluorescence, at 10 µM, actives lie on both sides
Chain of Alpha-2C adrenergic receptor (Homo sapiens) (P18825 whole entry, looked up): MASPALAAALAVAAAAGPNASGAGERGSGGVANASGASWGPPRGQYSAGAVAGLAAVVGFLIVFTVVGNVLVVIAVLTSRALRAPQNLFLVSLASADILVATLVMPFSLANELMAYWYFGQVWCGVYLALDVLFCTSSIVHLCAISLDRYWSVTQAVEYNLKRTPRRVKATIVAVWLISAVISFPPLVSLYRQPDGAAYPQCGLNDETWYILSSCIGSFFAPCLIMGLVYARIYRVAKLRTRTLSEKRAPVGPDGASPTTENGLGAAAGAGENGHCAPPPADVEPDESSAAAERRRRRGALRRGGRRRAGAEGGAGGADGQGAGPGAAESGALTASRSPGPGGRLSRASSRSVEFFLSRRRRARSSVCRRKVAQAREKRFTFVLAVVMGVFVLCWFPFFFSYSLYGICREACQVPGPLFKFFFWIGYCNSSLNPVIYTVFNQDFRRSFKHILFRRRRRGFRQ

[7] = inhibitors of Sendai virus-induced IRF3 signaling, primary screen, TLR/RLR signaling modifier project, cell-based, Sendai virus stimulus, luciferase, 10K MLSCN set (AID 602276;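 active = inhibition at or above 50% at 10 µM; inactive = inhibition below 50%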;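 note: firefly luciferase from ISG56 promoter only with Renilla not read in this screen; 0% = Sendai virus plus DMSO and 100% = medium plus DMSO without virus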); conditions: HEK293 RL24 IRF3 luciferase reporter, at 10 µM, stronger effect = higher value
[8] = inhibitors of poly I:C-induced TLR3 signaling, primary screen, cell-based, poly I:C stimulus, luciferase, 10K MLSCN set (AID 602277;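 active = inhibition of the reporter signal at or above 50%; inactive = inhibition below 50%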); conditions: HEK293-TLR3 RL24 IRF3 luciferase reporter, at 10 µM, stronger effect = higher value

| SMILES | cell count [1] | inhibition [1] | inhibition of aggregation [2] | nuclei count [2] | inhibition [3] | nuclei count [3] | fluorescence slope [4] | NADPH fluorescence slope [5] | slope [6] | inhibition [7] | inhibition [8] |
| --- | --- | --- | --- | --- | --- | --- | --- | --- | --- | --- | --- |
| COc1ccc(-n2ncc3c(NCCCN4CCOCC4)ncnc32)cc1 | 340 | 1.4% (inactive) | -6.2% (inactive) | 116% | 1.8% (inactive) | 118% | -0.59 (inactive) | -5.4e-05 (inactive) | 0.00402 (inactive) | 44.5% (inactive) | 7.05% (inactive) |
| COc1ccc(NC2c3ncccc3C(=O)N2Cc2ccccc2)c(OC)c1 (stereo not drawn) | 480 | 1.6% (inactive) | -17% (inactive) | 116% | -31.3% (inactive) | 114% | -0.609 (inactive) | -9.3e-06 (inactive) | 0.00393 (inactive) | 7.6% (inactive) | 15.8% (inactive) |
| CCOc1ccc(CNC(=O)C2CCCN(S(C)(=O)=O)C2)cc1OC (stereo not drawn) | 664 | -7.1% (inactive) | 11.9% (inactive) | 84% | -95.3% (inactive) | 136% | -0.356 (inactive) | -1.3e-05 (inactive) | 0.00564 (inactive) | 9.09% (inactive) | 12% (inactive) |
| Cn1c(C(=O)OCC(=O)NCC2CCCO2)cc2sccc21 (stereo not drawn) | 497 | -1% (inactive) | -7.3% (inactive) | 108% | -79% (inactive) | 107% | -0.451 (inactive) | 9.3e-06 (inactive) | 0.00457 (inactive) | 13.3% (inactive) | 13.1% (inactive) |
| O=C(C1CC1)N1CCC(c2nc(-c3ccc(S(=O)(=O)NCC4CCCO4)cc3)no2)CC1 (stereo not drawn) | 334 | -3% (inactive) | -20.7% (inactive) | 143% | -43.6% (inactive) | 91.9% | -0.491 (inactive) | 3.5e-06 (inactive) | 0.00666 (inactive) | -27.5% (inactive) | -49.4% (inactive) |
| CCOc1ccc(N2CC(C(=O)Nc3ccccc3OC)CC2=O)cc1 (stereo not drawn) | 663 | -3.4% (inactive) | -8.5% (inactive) | 89% | -21.8% (inactive) | 126% | -0.404 (inactive) | 2.8e-05 (inactive) | 0.00536 (inactive) | 5.76% (inactive) | -2.71% (inactive) |
| CSCCC(N=CC1=C(O)CC(C)(C)CC1=O)C(=O)O (stereo not drawn) | 405 | 1.8% (inactive) | -10.8% (inactive) | 104% | -0.2% (inactive) | 118% | -0.363 (inactive) | -4.2e-05 (inactive) | 0.00607 (inactive) | 15.3% (inactive) | 22.3% (inactive) |
| CCCCOC(=O)CN1C(=O)c2ccc(C(=O)OCCCC)cc2C1=O | 619 | -4.1% (inactive) | -4.5% (inactive) | 36.7% | -48.1% (inactive) | 88.2% | -0.486 (inactive) | -2.2e-05 (inactive) | 0.00602 (inactive) | -2.49% (inactive) | 26% (inactive) |
| CCN(CC)CCNC(=O)c1ccc(CS(=O)(=O)c2ccc(Br)cc2)o1 | 655 | 11.2% (inactive) | -11.8% (inactive) | 103% | 21.7% (inactive) | 117% | -0.611 (inactive) | -3.9e-05 (inactive) | 0.00568 (inactive) | 7.79% (inactive) | 25.7% (inactive) |
| CC(=O)NC(C)c1nc2ccccc2n1C(C)C (stereo not drawn) | 588 | 11.5% (inactive) | -2.2% (inactive) | 98.7% | -50.6% (inactive) | 121% | -0.551 (inactive) | -2.4e-05 (inactive) | 0.00604 (inactive) | 14.5% (inactive) | 42.2% (inactive) |
| CC(C)(Oc1ccc(Cl)cc1)C(=O)NCc1ccncc1 | 419 | 5.2% (inactive) | -21% (inactive) | 96.4% | -85.3% (inactive) | 113% | -0.297 (inactive) | -5.5e-05 (inactive) | 0.00503 (inactive) | 11.3% (inactive) | 12.2% (inactive) |
| O=C(Cn1cnc2c(nnn2Cc2ccc(Cl)cc2)c1=O)NCC1CCCO1 (stereo not drawn) | 641 | -18.8% (inactive) | -21.6% (inactive) | 89.2% | -89.9% (inactive) | 132% | -0.522 (inactive) | -4.5e-06 (inactive) | 0.00509 (inactive) | 16.8% (inactive) | 26% (inactive) |
| N#C/C(=C(/O)COC(=O)CCC1CCCCC1)c1nc2ccccc2[nH]1 | 317 | -3.4% (inactive) | -9.2% (inactive) | 120% | -3.3% (inactive) | 113% | -0.595 (inactive) | -3.2e-05 (inactive) | 0.0028 (inactive) | 16.8% (inactive) | 24.8% (inactive) |
| CC(C)Cn1c(N)c(C(=O)COC(=O)c2cc(-c3ccco3)nc3ccccc23)c(=O)n(C)c1=O | 381 | -2.2% (inactive) | -4.3% (inactive) | 100% | -133% (inactive) | 110% | -0.482 (inactive) | -1.1e-05 (inactive) | 0.00566 (inactive) | 15.4% (inactive) | -3.29% (inactive) |
| CC(C)Cc1nc2oc3c(N4CCN(CCO)CC4)ncnc3c2c2c1CCCC2 | 450 | -11.5% (inactive) | -9.1% (inactive) | 99.9% | 6.5% (inactive) | 119% | -0.475 (inactive) | 4e-05 (inactive) | 0.00359 (inactive) | -8.86% (inactive) | 31.2% (inactive) |
| Cc1ccc(-n2nc(C)c3cc(C(=O)O)sc32)cc1 | 369 | 6.3% (inactive) | 11.1% (inactive) | 90.3% | -140% (inactive) | 97.4% | -0.191 (inactive) | -5e-05 (inactive) | 0.00582 (inactive) | 12.6% (inactive) | 33.9% (inactive) |
| Cc1ccc(C(=O)N2CCCC(c3nc4c(nnn4Cc4ccccc4)c(=O)[nH]3)C2)cc1 (stereo not drawn) | 671 | -6.5% (inactive) | -2.8% (inactive) | 118% | -44.4% (inactive) | 104% | -0.38 (inactive) | -5.9e-05 (inactive) | 0.00676 (inactive) | 13.8% (inactive) | 21.2% (inactive) |
| COc1cccc(NC(=O)C2CCCN2C(=O)Nc2cccc(F)c2)c1 (stereo not drawn) | 584 | -15.1% (inactive) | -3.6% (inactive) | 86.9% | -62.2% (inactive) | 111% | -0.512 (inactive) | -5.6e-05 (inactive) | 0.00468 (inactive) | 9.51% (inactive) | 8.88% (inactive) |
| O=C1C(Cl)=C(N2CCOCC2)C(=O)N1CCc1ccccc1 | 373 | 2.8% (inactive) | -26.1% (inactive) | 97.1% | -20.9% (inactive) | 94.6% | -0.356 (inactive) | -8.5e-06 (inactive) | 0.0076 (inactive) | -18.6% (inactive) | -16.7% (inactive) |
| CCOC(=O)N1CCN(C(=O)CN2C(=O)COc3ccc(C)cc32)CC1 | 590 | 1.5% (inactive) | 9.7% (inactive) | 98.6% | -64.6% (inactive) | 107% | -0.364 (inactive) | -3.7e-05 (inactive) | 0.00215 (inactive) | 7.89% (inactive) | 29.7% (inactive) |
| CCOC(=O)Nc1c(O)ccc2oc(C)c(-c3ccccc3)c12 | 271 | -6.4% (inactive) | -22% (inactive) | 104% | -63.2% (inactive) | 106% | -0.5 (inactive) | -0.000121 (inactive) | 0.0037 (inactive) | 18.3% (inactive) | 28.6% (inactive) |
| O=C(c1ccc(Cl)cc1)N1CCCCC(Sc2nnc(-c3ccc4c(c3)OCO4)o2)C1=O (stereo not drawn) | 505 | -13.7% (inactive) | 14.1% (inactive) | 93.7% | -71.6% (inactive) | 145% | -0.624 (inactive) | -3.6e-05 (inactive) | 0.00978 (inactive) | -180% (inactive) | 92% (active) |
| Cc1nc2c(-c3ccccc3)c(C)nn2c(C)c1CCC(=O)NCc1ccco1 | 545 | -1.1% (inactive) | -8.9% (inactive) | 84.3% | -61.2% (inactive) | 102% | -0.584 (inactive) | 1.5e-05 (inactive) | 0.00663 (inactive) | 9.03% (inactive) | 31.1% (inactive) |
| O=C(NC(C(=O)c1ccccc1)N1CCOCC1)c1cccs1 (stereo not drawn) | 629 | -14.3% (inactive) | 19.4% (inactive) | 72.3% | -2.1% (inactive) | 101% | -0.311 (inactive) | -5.7e-05 (inactive) | 0.00609 (inactive) | -18.2% (inactive) | -23.5% (inactive) |
| Cn1c(=O)c2c(nc(SCC(=O)NCc3ccco3)n2C)n(C)c1=O | 616 | 1.7% (inactive) | 19% (inactive) | 78.5% | -63.1% (inactive) | 100% | -0.611 (inactive) | 1.2e-05 (inactive) | 0.00578 (inactive) | 3.04% (inactive) | 5.37% (inactive) |
| CN1CC=C2C(C#N)=C(N)C(C#N)(C#N)C(Cc3ccccc3)C2C1 (stereo not drawn) | 556 | 10% (inactive) | 0.5% (inactive) | 81.2% | -7.7% (inactive) | 102% | -0.507 (inactive) | -2.1e-05 (inactive) | 0.0052 (inactive) | 4.84% (inactive) | 8.81% (inactive) |
| CCOc1ccc(NC(=O)CC2NCCNC2=O)cc1 (stereo not drawn) | 738 | -10.9% (inactive) | -1.6% (inactive) | 126% | -39.4% (inactive) | 99.2% | -0.302 (inactive) | -7e-05 (inactive) | 0.00573 (inactive) | 9.27% (inactive) | 13.9% (inactive) |
| COc1ccc(-c2nnc(-c3cccs3)o2)cc1OC | 384 | -0.2% (inactive) | 6.2% (inactive) | 99% | 67.8% (active) | 94.7% | -0.343 (inactive) | 3e-05 (inactive) | 0.00689 (inactive) | -76.7% (inactive) | -170% (inactive) |
